{
  "source": "PubChem BioAssay AID588689",
  "about": "(Southern Research Specialized Biocontainment Screening …, 2011)",
  "molecular_target": "Genome polyprotein (Dengue virus type 2 (strain 16681-PDK53)) (UniProt P29991)",
  "assay": "flavivirus cap methylation enzyme inhibition – biochemical, confirmation dose response, primary screen (AID 588689)",
  "conditions": "Dengue-2 NS5 methyltransferase capping enzyme assay, at 25 µM, stronger effect = higher value",
  "note": "About 1,000 (0.29%) of roughly 340,000 compounds were called active. Cut-off read from the data, not from the text of the source: inconclusive = inhibition above about 29% without an active follow-up result; inactive = below that. A selection follows. Measured potencies and affinities stand elsewhere.",
  "data": [
    {"smiles": "CC(C)(C)c1ccc(C(=O)Nc2c3c(nn2C(C)(C)C)CS(=O)(=O)C3)cc1", "values": [
      {"measurement": "inhibition", "result": "-9.75% (inactive)"}
    ]},
    {"smiles": "CCCOC(=O)CSC1=C(C#N)C(c2ccccc2OC)C(C#N)C(=O)N1", "note": "(stereo not drawn)", "values": [
      {"measurement": "inhibition", "result": "-15.9% (inactive)"}
    ]},
    {"smiles": "CNC(=O)CC1C(=O)N(C)C(=S)N1NC(=O)c1ccccc1", "note": "(stereo not drawn)", "values": [
      {"measurement": "inhibition", "result": "2.33% (inactive)"}
    ]},
    {"smiles": "COc1cc(C)ccc1OCCOc1ccccc1Cl", "values": [
      {"measurement": "inhibition", "result": "-4.77% (inactive)"}
    ]},
    {"smiles": "CCc1ccc(N=C2NC(=O)/C(=C/c3ccc(OCC(=O)O)c(OC)c3)S2)cc1", "values": [
      {"measurement": "inhibition", "result": "-3.47% (inactive)"}
    ]},
    {"smiles": "COc1cc(CO)cc(Br)c1OCC(=O)O", "values": [
      {"measurement": "inhibition", "result": "-12.1% (inactive)"}
    ]},
    {"smiles": "Cc1ccc(S(=O)(=O)NCCC(=O)Nc2nccs2)cc1", "values": [
      {"measurement": "inhibition", "result": "-0.76% (inactive)"}
    ]},
    {"smiles": "Cc1cccc(N(CC(=O)Nc2ccccc2-c2ccccc2)S(=O)(=O)c2ccccc2)c1C", "values": [
      {"measurement": "inhibition", "result": "1.45% (inactive)"}
    ]},
    {"smiles": "CC(C)(C)c1csc(CS(=O)(=O)c2ccccn2)n1", "values": [
      {"measurement": "inhibition", "result": "-4.67% (inactive)"}
    ]},
    {"smiles": "Cc1ccc(NC(=O)c2ccc(S(=O)(=O)Nc3c(C)n(C)n(-c4ccccc4)c3=O)cc2)nc1", "values": [
      {"measurement": "inhibition", "result": "-5.09% (inactive)"}
    ]},
    {"smiles": "Cc1cccc(NC(=O)CSc2nnc(-c3ccco3)c(-c3ccco3)n2)c1", "values": [
      {"measurement": "inhibition", "result": "25.8% (inactive)"}
    ]},
    {"smiles": "Cc1ccc(NC(=O)CSc2nnc(-c3ccco3)c(-c3ccco3)n2)cc1", "values": [
      {"measurement": "inhibition", "result": "14.3% (inactive)"}
    ]},
    {"smiles": "O=C(CSc1nnc(-c2ccco2)c(-c2ccco2)n1)c1ccccc1", "values": [
      {"measurement": "inhibition", "result": "29.5% (inactive)"}
    ]},
    {"smiles": "Cc1cccc(NC(=O)CSc2nnc(-c3ccco3)o2)c1C", "values": [
      {"measurement": "inhibition", "result": "3.22% (inactive)"}
    ]},
    {"smiles": "CSc1nnc(-c2ccccc2)c(-c2ccccc2)n1", "values": [
      {"measurement": "inhibition", "result": "-5.41% (inactive)"}
    ]},
    {"smiles": "Cc1ccccc1NC(=O)CSc1n[nH]c(-c2ccco2)n1", "values": [
      {"measurement": "inhibition", "result": "0.76% (inactive)"}
    ]},
    {"smiles": "COc1cccc(NC(=O)c2ccc3c(O)c(S(=O)(=O)c4ccccc4)c(=O)[nH]c3c2)c1", "values": [
      {"measurement": "inhibition", "result": "4.09% (inactive)"}
    ]},
    {"smiles": "CCCCn1c(N)c(N(CC(C)C)C(=O)CC2CCCCC2)c(=O)[nH]c1=O", "values": [
      {"measurement": "inhibition", "result": "-11.5% (inactive)"}
    ]},
    {"smiles": "C[C@@H]1CC2[C@@H]3CC[C@H]4CC(=O)CC[C@]4(C)C3=CC[C@]2(C)[C@@]1(O)C(=O)CO", "note": "(stereo partly drawn)", "values": [
      {"measurement": "inhibition", "result": "-1.96% (inactive)"}
    ]},
    {"smiles": "CC1=C(C(=O)Nc2cccc(C(=O)NC(C)c3ccccc3)c2)SCCO1", "note": "(stereo not drawn)", "values": [
      {"measurement": "inhibition", "result": "-4.13% (inactive)"}
    ]},
    {"smiles": "CCOc1cc(C=O)cc(Cl)c1OCC(N)=O", "values": [
      {"measurement": "inhibition", "result": "-2.73% (inactive)"}
    ]},
    {"smiles": "CCOc1cc(C(=O)O)cc(Cl)c1OCC#N", "values": [
      {"measurement": "inhibition", "result": "-2.72% (inactive)"}
    ]},
    {"smiles": "O=c1[nH]c2ccc(S(=O)(=O)N3CCN(Cc4ccccc4)CC3)cc2[nH]c1=O", "values": [
      {"measurement": "inhibition", "result": "-2.74% (inactive)"}
    ]},
    {"smiles": "CC(=O)Nc1ccc(-c2csc(NC(=O)C3CCN(S(=O)(=O)c4cccs4)CC3)n2)cc1", "values": [
      {"measurement": "inhibition", "result": "-5.78% (inactive)"}
    ]},
    {"smiles": "Cc1ccc(N2C(=O)c3ccccc3C2=O)cc1C", "values": [
      {"measurement": "inhibition", "result": "-5.39% (inactive)"}
    ]},
    {"smiles": "Cc1ccc(N2C(=O)c3ccc(C(=O)O)cc3C2=O)cc1C", "values": [
      {"measurement": "inhibition", "result": "9.14% (inactive)"}
    ]},
    {"smiles": "COC(=O)c1c(C(=O)OC)c(-c2ccccc2)n2c1CCC2", "values": [
      {"measurement": "inhibition", "result": "1.6% (inactive)"}
    ]},
    {"smiles": "O=C(O)/C(=C\\c1ccc(Cl)c([N+](=O)[O-])c1)c1ccc(S(=O)(=O)N2CCCC2)s1", "values": [
      {"measurement": "inhibition", "result": "0.37% (inactive)"}
    ]},
    {"smiles": "O=C(O)/C(=C/c1ccc(Cl)c([N+](=O)[O-])c1)c1ccc(S(=O)(=O)N2CCCCC2)s1", "values": [
      {"measurement": "inhibition", "result": "15.9% (inactive)"}
    ]},
    {"smiles": "O=C(CN1C(=O)C2CCCCC2C1=O)OCC(=O)c1ccc(Cl)s1", "note": "(stereo not drawn)", "values": [
      {"measurement": "inhibition", "result": "-7.27% (inactive)"}
    ]},
    {"smiles": "O=S(=O)(c1ccc(=S)[nH]c1)N1CCOCC1", "values": [
      {"measurement": "inhibition", "result": "-8.4% (inactive)"}
    ]},
    {"smiles": "COC(=O)c1cccc(NC(=O)C2CCCN2C(=O)c2cccs2)c1", "note": "(stereo not drawn)", "values": [
      {"measurement": "inhibition", "result": "-0.73% (inactive)"}
    ]},
    {"smiles": "Cc1cc(C(=O)N/N=C2/CC(C)CC(C)(C)C2)c(C)o1", "note": "(stereo not drawn)", "values": [
      {"measurement": "inhibition", "result": "-5.92% (inactive)"}
    ]},
    {"smiles": "CC1(C)CC(=O)C2=C(C1)c1c(ccc3ccccc13)NC2c1ccco1", "note": "(stereo not drawn)", "values": [
      {"measurement": "inhibition", "result": "-4.19% (inactive)"}
    ]},
    {"smiles": "CC1(C)CC(=O)C2=C(C1)c1c(ccc3ccccc13)NC2c1ccc(C(=O)O)cc1", "note": "(stereo not drawn)", "values": [
      {"measurement": "inhibition", "result": "2.04% (inactive)"}
    ]},
    {"smiles": "COc1ccc(S(=O)(=O)N2CCN(c3ccccc3OC)CC2)cc1C(=O)N1CCCCC1", "values": [
      {"measurement": "inhibition", "result": "-9.14% (inactive)"}
    ]},
    {"smiles": "O=C(COc1ccc(Br)cc1)NNC(=S)NC(=O)c1ccccc1[N+](=O)[O-]", "values": [
      {"measurement": "inhibition", "result": "10.8% (inactive)"}
    ]},
    {"smiles": "Cc1ccccc1OCC(=O)NNC(=S)NC(=O)c1ccccc1[N+](=O)[O-]", "values": [
      {"measurement": "inhibition", "result": "-8.89% (inactive)"}
    ]},
    {"smiles": "Cc1ccsc1CN(C)Cc1nc(C2CC2)no1", "values": [
      {"measurement": "inhibition", "result": "1.78% (inactive)"}
    ]},
    {"smiles": "CCOc1ccc(C=NNc2ccc(S(=O)(=O)Nc3ccccc3C(=O)O)cc2[N+](=O)[O-])cc1OC", "values": [
      {"measurement": "inhibition", "result": "7.77% (inactive)"}
    ]},
    {"smiles": "CSc1ccc(C=NNc2ccc(S(=O)(=O)Nc3ccccc3C(=O)O)cc2[N+](=O)[O-])cc1", "values": [
      {"measurement": "inhibition", "result": "18.3% (inactive)"}
    ]},
    {"smiles": "COc1ccccc1NS(=O)(=O)c1ccc(N/N=C/c2c(C)nn(-c3ccccc3)c2N2CCCC2)c([N+](=O)[O-])c1", "values": [
      {"measurement": "inhibition", "result": "0.96% (inactive)"}
    ]},
    {"smiles": "CCOc1cccc(C=NNc2ccc(S(=O)(=O)Nc3ccccc3C(=O)O)cc2[N+](=O)[O-])c1O", "values": [
      {"measurement": "inhibition", "result": "9.55% (inactive)"}
    ]},
    {"smiles": "CCN(Cc1ccccc1)C(=O)c1ccc(C(=O)N(CC)Cc2ccccc2)cc1", "values": [
      {"measurement": "inhibition", "result": "-1.55% (inactive)"}
    ]},
    {"smiles": "CCc1nc(SCc2ccccc2)n[nH]1", "values": [
      {"measurement": "inhibition", "result": "8.1% (inactive)"}
    ]},
    {"smiles": "Cc1cc(C(F)(F)F)c(C#N)c(SCC(=O)NC(C)(C)C)n1", "values": [
      {"measurement": "inhibition", "result": "-2.7% (inactive)"},
      {"measurement": "inhibition", "setting": "measured here: pilot screen replicate inhibition", "result": 4.83, "unit": "%"}
    ]},
    {"smiles": "COc1cccc(O)c1CN1CCC(n2nccc2NC(=O)c2ccc3c(c2)OCO3)CC1", "values": [
      {"measurement": "inhibition", "result": "-3.24% (inactive)"}
    ]},
    {"smiles": "CCCCSc1n[nH]c(N)n1", "values": [
      {"measurement": "inhibition", "result": "-2.73% (inactive)"}
    ]},
    {"smiles": "COc1cccc(NC(=O)Cc2nnc(SCC(=O)NC3=NCCS3)n2C)c1", "values": [
      {"measurement": "inhibition", "result": "-1.78% (inactive)"}
    ]},
    {"smiles": "CCOc1cc(C(=O)N2CCN=C2SC)cc(OCC)c1OCC", "values": [
      {"measurement": "inhibition", "result": "-0.73% (inactive)"}
    ]},
    {"smiles": "CCCCCCN1C[C@H](n2cc(C3CC3)nn2)[C@@H](O)C[C@@H]1c1ccc(C)cc1", "values": [
      {"measurement": "inhibition", "result": "0% (inactive)"}
    ]},
    {"smiles": "COc1ccc(NC2=NCCC(=O)N2Cc2cccs2)cc1", "values": [
      {"measurement": "inhibition", "result": "3.14% (inactive)"}
    ]},
    {"smiles": "CN(C)/N=C/c1c(O)ccc2ccccc12", "values": [
      {"measurement": "inhibition", "result": "10.4% (inactive)"}
    ]},
    {"smiles": "OCC(CO)(CO)N=Cc1c(O)ccc2ccccc12", "values": [
      {"measurement": "inhibition", "result": "24.8% (inactive)"}
    ]},
    {"smiles": "COc1ccc(NC(=O)/C=C/c2ccccc2)c([N+](=O)[O-])c1", "values": [
      {"measurement": "inhibition", "result": "-2.2% (inactive)"}
    ]},
    {"smiles": "CC(=O)N1c2ccccc2NC2=C(C(=O)CCC2)C1c1ccco1", "note": "(stereo not drawn)", "values": [
      {"measurement": "inhibition", "result": "9.11% (inactive)"}
    ]},
    {"smiles": "Cn1cccc1/C=C1\\SC(=S)N(CC(=O)O)C1=O", "values": [
      {"measurement": "inhibition", "result": "-7.69% (inactive)"}
    ]},
    {"smiles": "CCn1c(C)cc(/C=C2/SC(=S)N(CC(=O)O)C2=O)c1C", "values": [
      {"measurement": "inhibition", "result": "-89.8% (inactive)"}
    ]},
    {"smiles": "O/N=C/c1cc(Br)ccc1OCc1ccc(F)cc1", "values": [
      {"measurement": "inhibition", "result": "-7.14% (inactive)"}
    ]},
    {"smiles": "Cn1cccc1/C=C1/SC(=S)N(CC(=O)O)C1=O", "values": [
      {"measurement": "inhibition", "result": "3.63% (inactive)"}
    ]},
    {"smiles": "O=C(O)CCN1C(=O)/C(=C\\c2ccc(OCc3ccccc3)c(OCc3ccccc3)c2)SC1=S", "values": [
      {"measurement": "inhibition", "result": "8.45% (inactive)"}
    ]},
    {"smiles": "O=[N+]([O-])c1ccc(COc2ccc(Br)cc2CN2CCOCC2)cc1", "values": [
      {"measurement": "inhibition", "result": "-3.16% (inactive)"}
    ]}
  ]
}
